# From PubChem BioAssay AID651871 (Sanford-Burnham Center for Chemical Genomics, 2012)
# “And” between values parts separate entries of the source, which are not always exact repeats. Equal values may be shown once.
# Test system: HL-1
# Test: cardiomyocyte survival under oxidative or metabolic stress – cell-based, panel, H9c2 and HL-1, ATP luminescence, set 2, SAR follow-up (AID 651871);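 further: cells exposed to stressor for 2 h before ATP readout; reference of the scale not given here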
# Details: H9c2/HL-1 cardiomyocytes, 2-deoxyglucose stress, with 2-deoxyglucose, run 15, at 19.8 µM (top of the series)
smiles,measurement,value
COc1ccc2c(c1OC)C(=O)N1c3ccccc3C(=O)N(Cc3cccc(Cl)c3Cl)C21 (stereo unspecified),activity (protection/inhibition),69.2% and 28.8%
